The values that follow come from ChEMBL document CHEMBL4513216, “Probing the Open Global Health Chemical Diversity Library for Multistage-Active Starting Points for Next-Generation Antimalarials” (ACS Infect Dis, 2020).

About 8,600 (12%) of roughly 69,000 compounds showed an effect of 50% or more. Shown is part of a subset that was picked to be rich in strong results.

In the assay the test system is Plasmodium berghei. The assay is described as follows: Screen against P. berghei liver stage (PbLuc), transformed with Luciferase, at 10uM. It counts as functional, HepG2. The settings on record: tested at 10 uM.
For `c1ccc(CN2CCC(CNc3ncnc4c3CCNCC4)CC2)cc1`, the INHIBITION is 28.7%. For `O=C1NCCN(CC2CC2)C12CCN(Cc1ccccc1)CC2` the value was 47.4%. In the case of `CO[C@@H]1CN(S(=O)(=O)c2cn(C)cn2)[C@@H]2CCCO[C@@H]21` it was -66.7%; in that of `CCOc1ccc(C#N)cc1NCc1cc(C)on1`, 51.7%; in that of `CC[C@H](Nc1nc(C(C)C)nc2c1cnn2C)c1ccccc1`, 53.6%.

Consider `CN1CCN(c2cc(NC(=O)Cn3ccc4ccccc43)ncn2)CC1`, for which the INHIBITION was 60.1%.

Consider `CCC(NC(=O)C1CCN(S(=O)(=O)N(C)C)CC1)c1ccc(C)c(C)c1` (stereo not drawn), for which the INHIBITION is given as 21.8%. As to `c1ccc(-n2cc(CNCC3CCCN3c3cccnn3)nn2)cc1` (stereo not drawn), the INHIBITION amounted to 18.2%. For `COc1ccc(CN2CC[C@@H](O)[C@@H]2Cc2cnn(C)c2)cc1` the value was 33.4%. For `COc1c(CNCc2ccc(C(=O)N3CCCC3)cc2)c(C)nn1C` the value was 64.9%; for `COc1ccc(-c2cccc3c2OC(CN)C3)cc1F` (stereo not drawn), 47.1%.

Consider `CC(CS(C)(=O)=O)N(C(=O)Nc1cc(F)ccc1Cl)C1CC1` (stereo not drawn), for which the INHIBITION is reported as 3.63%.

`CN(C)c1nc2c(c(N3CCCC3)n1)CCN(C(=O)c1ccc[nH]1)CC2`: the INHIBITION is on record as 34.5%. In the case of `CCc1ccc(CNC(=O)NCc2nnc3n2CCC3)s1` it was 25.1%; in that of `c1cnc(-c2nc(CN3CCCC3Cn3cncn3)cs2)nc1` (stereo not drawn), 27.6%.

Turning to `CC(C)CC(NC(=O)Nc1ccc(F)c(Cl)c1)C(=O)O` (stereo not drawn), the INHIBITION turned out to be -20.3%. In the case of `Cc1nc2c(c(C)c1CC(=O)Nc1ccnn1C(C)C)c(=O)[nH]n2C` it was -1.33%; in that of `Cc1cc(C2CCCN(CCCS(C)(=O)=O)C2)n[nH]1` (stereo not drawn), 11.9%; in that of `COc1ccc2c(c1)OCC(CNC(=O)c1cnc(NC(C)C)nc1)C2` (stereo not drawn), -42.8%. In the case of `CCC(=O)N1CCC2(CC1)CN(CCO)Cc1ccccc12` it was -16.2%; in that of `CCCn1ccnc1-c1nccn1CCN(C)C`, 34.1%; in that of `Cc1ccc(CN(CC(=O)NC2CCOCC2)c2ccc(F)cc2)o1`, 67.8%.

As for `Cc1cccn2c(NC(C)(C)C)c(C3CCN(C(=O)C4CC4)CC3)nc12`, the INHIBITION turned out to be -4.49%. In the case of `Cc1oc(-c2nc(C#N)c(NC(C)(C)C)o2)cc1S(=O)(=O)N1CCCC1`, the INHIBITION amounted to 40.1%.

Turning to `CNc1cncc(C2CCCN2Cc2cccc(C)n2)n1` (stereo not drawn), the INHIBITION is 45.6%.

As for `CCCn1ccc2ccc(NC(=O)N(C)CCOC)cc21`, the INHIBITION is on record as 20.5%. For `CC(C)c1cc(C(=O)N2CCC3(CCc4ccccc4C(=O)N3)C2)no1` (stereo not drawn) the value was 2.415%; for `CC(CC(=O)NCCCn1cccn1)c1cccnc1` (stereo not drawn), 15.7%. Turning to `Cc1nc[nH]c1CN1CCC(C2CCN(CCc3ccccc3)C2)CC1` (stereo not drawn), the INHIBITION is reported as 44.3%. For `c1ccc(CNc2cc(C3CCCNC3)ccn2)nc1` (stereo not drawn) the value was 7.775%; for `COc1ccc(CN2CC[C@@]3(C2)[C@H](O)CN(C)S3(=O)=O)cc1F`, 20.7%.

Take `Cc1csc(C(=O)N2CC(S(=O)(=O)C3CCCCC3)C2)c1`: the INHIBITION was 75.2%. For the compound `CCOCC1CN(C(=O)C2CCOCC2)Cc2cnn(C)c21` (stereo not drawn), the INHIBITION came to 59.9%. For `Cc1cc(C)n(CCCN(C)c2cc(N(C)C)ncn2)n1` the value was 28.2%; for `O=C(c1ccnnc1)N1CCc2ncnc(C3CCOC3)c2CC1` (stereo not drawn), 38.1%. As for `CCc1noc(C(C)N(C)Cc2cc(Br)ccc2OC)n1` (stereo not drawn), the INHIBITION was determined as 51.5%. In the case of `c1ccc2oc(CN3CCCC(Cn4cncn4)C3)nc2c1` (stereo not drawn), the INHIBITION is on record as 16.34%. For `COc1ccccc1OCCNCc1c(C(C)C)nn(C)c1N(C)C` the value was 31.3%; for `CN(C)CCOCc1cncc2c1CCN(C1CCOC1)C2` (stereo not drawn), -2.27%.

As to `CNC(=O)[C@@]12CCO[C@@H]1CCN(S(=O)(=O)c1ccccc1)C2`, the INHIBITION was 42.7%. In the case of `CC(c1ccncn1)N(C)Cc1cc(O)c2cc(F)ccc2n1` (stereo not drawn) it was 28.3%; in that of `Cn1ccnc1CN1CCOC(C)(C(=O)N2CCOCC2)C1` (stereo not drawn), 35.2%. In the case of `COc1cc(OC)c(C2Nc3cc(Cl)ccc3C3=NCCN32)cc1OC` (stereo not drawn) it was 73.9%.

In the case of `O=C(c1nc(Cc2c[nH]c3ccccc23)no1)N1CCCC1`, the INHIBITION is 25.2%. In the case of `c1cncc(CN2CCC3(COCCN(C4CCOCC4)C3)C2)c1` (stereo not drawn) it was 17.5%; in that of `CC1CCN(c2ccc(=O)n(CC(=O)N(C)Cc3ccccc3)n2)CC1`, -17.1%. In the case of `Cc1nc(CNC(=O)c2cc(COc3ccccc3)[nH]n2)n[nH]1` it was 15.7%; in that of `CC(C)Oc1ncc(C(=O)N2CCCC(C(=O)O)C2)cc1Cl` (stereo not drawn), 23.3%; in that of `Cc1ccc2c(c1)SCC(=O)N2CC(=O)N1CCC[C@H]1c1nc(C)no1`, 74%. Turning to `CCn1cnnc1C1CCN(C(=O)c2cc(F)ccc2OC)CC1`, the INHIBITION is listed as 33.3%.

`O=C(NCc1nc(C2CC2)no1)N1CCOC(c2ccccc2)C1` (stereo not drawn): the INHIBITION is 33.2%.

Take `Cc1nc(C)n(CC2CCCN(CCC(=O)NC3CCCC3)C2)n1` (stereo not drawn): the INHIBITION is reported as -8.11%. In the case of `Cc1cc(=O)n2ncnc2n1CC(O)c1ccccc1Cl` (stereo not drawn) it was 2.37%.
